Laboratory results: PubChem BioAssay (Tox21)
Where “and” joins values, the source holds several entries; their conditions need not be identical. Equal entries are not always repeated. Records with an inconclusive call do not appear. Entries that show only a call come without a potency. A structure can be active in one record and inactive in another. Calls of active or inactive are those of the source. Calls come from the whole dose curve; as a rule, active = well fitted curve in the direction sought with a large enough effect in the repeat runs; inconclusive = weak or mixed curves; inactive = no such curve, though single readings can be large; an effect the other way counts as inactive or inconclusive.

Tests used:
[1] = Human pregnane X receptor (PXR) small molecule agonists, qHTS cell viability counter screen (AID 1346977); note: nearly all actives have a fitted effect of over 50% in size
How it was run: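 After a 5hr pre-incubation, PXR-Luc HepG2 cells received compounds plus positive control in DMSO and were kept 24hr at 37C. Cell viability was quantified by fluorescence from CellTiter-Fluor added for the final hour.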

[2] = Caspase-3/7 induction in HepG2 cells by small molecules, qHTS assay (AID 1346978); note: nearly all actives have a fitted effect of over 15% in size
How it was run: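 Wild-type HepG2 cells, 2,000/well, settled 5 hr at 37 C and 5% CO2, then compound-treated for 17 hr; caspase-3/7 activity read by luminescent Caspase-Glo 3/7 after 30 min at room temperature.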

[3] = Caspase-3/7 induction in CHO-K1 cells by small molecules, qHTS cell viability counter screen (AID 1346979); note: nearly all actives have a fitted effect of over 35% in size
How it was run: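 Multiplexed with Caspase-Glo 3/7 in CHO-K1 cells, this counter screen added CellTiter-Fluor after 16hr of compound exposure and recorded fluorescence 1hr later.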

[4] = Caspase-3/7 induction in CHO-K1 cells by small molecules, qHTS assay (AID 1346980); note: nearly all actives have a fitted effect of over 15% in size
How it was run: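 Wild-type CHO-K1 cells exposed to compounds for 17hr at 37 C, 5% CO2. Caspase-3/7 activity then measured by Caspase-Glo 3/7 luminescence after 30min at room temperature.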

[5] = Caspase-3/7 induction in HepG2 cells by small molecules, qHTS cell viability counter screen (AID 1346981); note: series mostly up to about 92 µM; nearly all actives have a fitted effect of over 30% in size
How it was run: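 Wild-type HepG2 cells (2,000/well) were allowed to settle for 5 hr at 37 C, 5% CO2, then dosed with compounds in DMSO by pin transfer. After 16 hr at 37 C, CellTiter-Fluor was added and fluorescence read 1 hr later.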

[6] = target: Nuclear receptor subfamily 1 group I member 2 (Homo sapiens) (UniProt O75469); assay: Human pregnane X receptor (PXR) small molecule agonists, qHTS assay (AID 1346982); note: nearly all actives have a fitted effect of over 35% in size; note: potency is the fitted concentration of half-maximal effect
Chain of Nuclear receptor subfamily 1 group I member 2 (Homo sapiens) (O75469 whole entry, looked up): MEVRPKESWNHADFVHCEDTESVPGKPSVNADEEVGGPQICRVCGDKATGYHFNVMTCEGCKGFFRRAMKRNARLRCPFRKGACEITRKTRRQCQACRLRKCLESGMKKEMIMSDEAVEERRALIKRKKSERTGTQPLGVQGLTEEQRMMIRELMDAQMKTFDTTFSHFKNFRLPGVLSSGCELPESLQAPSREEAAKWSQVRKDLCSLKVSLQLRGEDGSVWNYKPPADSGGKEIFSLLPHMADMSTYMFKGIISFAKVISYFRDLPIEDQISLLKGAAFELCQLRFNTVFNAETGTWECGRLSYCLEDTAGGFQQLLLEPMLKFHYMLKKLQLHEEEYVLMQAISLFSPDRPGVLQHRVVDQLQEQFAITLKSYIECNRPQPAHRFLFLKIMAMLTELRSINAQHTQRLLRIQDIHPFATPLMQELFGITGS
How it was run: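 PXR-Luc HepG2 cells (CYP3A4 promoter-driven luciferase) were seeded in medium with 5% charcoal-stripped FBS, left 5 hr at 37 C, then exposed to compounds in DMSO for 24 hr. Luminescence was read after ONE-Glo addition.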

[7] = target: Cytochrome P450 2D6 (Homo sapiens) (UniProt P10635); assay: Cytochrome P450 Family 2 Subfamily D Member 6 (CYP2D6) small molecule antagonists: luciferase reporter qHTS assay (AID 1671196); note: nearly all actives have a fitted effect of over 50% in size; note: potency is the fitted concentration of half-maximal effect
Chain of Cytochrome P450 2D6 (Homo sapiens) (P10635 whole entry, looked up): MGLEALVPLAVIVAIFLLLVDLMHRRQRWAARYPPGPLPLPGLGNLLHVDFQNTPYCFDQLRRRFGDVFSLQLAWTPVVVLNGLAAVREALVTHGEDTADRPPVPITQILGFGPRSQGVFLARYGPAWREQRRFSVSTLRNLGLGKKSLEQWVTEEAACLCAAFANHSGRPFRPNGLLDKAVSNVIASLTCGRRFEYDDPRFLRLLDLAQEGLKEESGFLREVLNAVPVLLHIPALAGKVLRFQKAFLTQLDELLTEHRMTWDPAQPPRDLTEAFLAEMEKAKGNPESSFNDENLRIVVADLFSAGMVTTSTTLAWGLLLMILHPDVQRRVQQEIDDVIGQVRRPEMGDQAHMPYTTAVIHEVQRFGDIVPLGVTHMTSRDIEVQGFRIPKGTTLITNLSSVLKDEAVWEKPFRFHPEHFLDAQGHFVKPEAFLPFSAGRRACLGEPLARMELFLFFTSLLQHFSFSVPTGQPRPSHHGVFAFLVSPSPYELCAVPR
How it was run: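 CYP2D6 enzyme–substrate mix was held with compound for 10 min at room temperature, then NADPH regeneration solution was added and the reaction ran 1 h at room temperature. Luciferin product was detected by luminescence after 20 min with detection reagent.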

[8] = target: Cytochrome P450 2C19 (Homo sapiens) (UniProt P33261); assay: Cytochrome P450 Family 2 Subfamily C Member 19 (CYP2C19) small molecule antagonists: luciferase reporter qHTS assay (AID 1671197); note: nearly all actives have a fitted effect of over 65% in size; note: potency is the fitted concentration of half-maximal effect
Chain of Cytochrome P450 2C19 (Homo sapiens) (P33261 whole entry, looked up): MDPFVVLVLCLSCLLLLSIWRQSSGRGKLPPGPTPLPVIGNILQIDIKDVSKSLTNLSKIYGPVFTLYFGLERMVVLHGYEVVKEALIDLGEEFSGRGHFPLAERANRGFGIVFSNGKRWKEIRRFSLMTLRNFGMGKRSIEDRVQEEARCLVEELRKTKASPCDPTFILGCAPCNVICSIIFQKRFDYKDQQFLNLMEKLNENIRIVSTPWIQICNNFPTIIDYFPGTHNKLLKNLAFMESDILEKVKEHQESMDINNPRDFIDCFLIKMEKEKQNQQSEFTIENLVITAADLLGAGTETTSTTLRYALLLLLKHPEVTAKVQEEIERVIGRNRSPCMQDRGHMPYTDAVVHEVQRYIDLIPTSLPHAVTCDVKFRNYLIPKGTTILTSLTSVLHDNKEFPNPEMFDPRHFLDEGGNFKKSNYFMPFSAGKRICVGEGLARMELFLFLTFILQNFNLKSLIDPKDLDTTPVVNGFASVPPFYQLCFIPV
How it was run: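 Light output is proportional to CYP2C19 activity: proluciferin substrate is converted to luciferin, then detected by a luciferin detection reagent that also stops the 1 h, 37C NADPH-driven reaction. Ketoconazole serves as positive control.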

[9] = target: Cytochrome P450 2C9 (Homo sapiens) (UniProt P11712); assay: Cytochrome P450 Family 2 Subfamily C Member 9 (CYP2C9) small molecule antagonists: luciferase reporter qHTS assay (AID 1671198); note: nearly all actives have a fitted effect of over 50% in size; note: potency is the fitted concentration of half-maximal effect
Chain of Cytochrome P450 2C9 (Homo sapiens) (P11712 whole entry, looked up): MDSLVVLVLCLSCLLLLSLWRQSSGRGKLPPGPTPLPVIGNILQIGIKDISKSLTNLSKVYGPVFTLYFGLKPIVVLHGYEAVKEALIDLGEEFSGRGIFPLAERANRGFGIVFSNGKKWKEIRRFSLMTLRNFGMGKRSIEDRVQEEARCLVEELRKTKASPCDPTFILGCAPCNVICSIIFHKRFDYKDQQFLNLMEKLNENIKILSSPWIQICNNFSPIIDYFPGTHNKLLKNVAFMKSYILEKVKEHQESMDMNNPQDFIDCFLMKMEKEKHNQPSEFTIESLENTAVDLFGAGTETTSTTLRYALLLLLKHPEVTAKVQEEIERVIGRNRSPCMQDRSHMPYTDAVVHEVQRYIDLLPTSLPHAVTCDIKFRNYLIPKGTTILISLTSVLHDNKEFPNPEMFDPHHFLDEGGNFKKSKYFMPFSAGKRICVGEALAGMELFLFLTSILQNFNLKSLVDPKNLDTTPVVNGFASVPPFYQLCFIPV
How it was run: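 P450-Glo proluciferin substrate with CYP2C9 enzyme; 10 min RT preincubation, then NADPH regeneration 1 h at 37C; luciferin detection reagent 20 min RT, luminescence in relative luminescence units.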

[10] = target: Cytochrome P450 1A2 (Homo sapiens) (UniProt P05177); assay: Cytochrome P450 Family 1 Subfamily A Member 2 (CYP1A2) small molecule antagonists: luciferase reporter qHTS assay (AID 1671199); note: nearly all actives have a fitted effect of over 50% in size; note: potency is the fitted concentration of half-maximal effect
Chain of Cytochrome P450 1A2 (Homo sapiens) (P05177 whole entry, looked up): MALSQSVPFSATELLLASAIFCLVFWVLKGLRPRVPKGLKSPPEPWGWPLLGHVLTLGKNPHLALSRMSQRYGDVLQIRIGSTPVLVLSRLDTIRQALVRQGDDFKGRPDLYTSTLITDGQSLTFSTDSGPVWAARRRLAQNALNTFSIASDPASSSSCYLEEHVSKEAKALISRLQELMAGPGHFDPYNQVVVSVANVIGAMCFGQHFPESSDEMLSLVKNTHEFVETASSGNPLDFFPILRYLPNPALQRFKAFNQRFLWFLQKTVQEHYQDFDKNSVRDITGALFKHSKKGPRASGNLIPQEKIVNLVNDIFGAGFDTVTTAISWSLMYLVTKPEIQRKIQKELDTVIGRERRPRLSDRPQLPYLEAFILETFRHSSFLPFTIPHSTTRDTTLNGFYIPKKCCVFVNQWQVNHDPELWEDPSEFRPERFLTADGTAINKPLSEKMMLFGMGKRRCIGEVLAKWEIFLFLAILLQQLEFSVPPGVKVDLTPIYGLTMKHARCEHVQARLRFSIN
How it was run: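 Human CYP1A2 activity measured with a P450-Glo proluciferin substrate; compounds in DMSO preincubated 10 min at room temperature with enzyme-substrate mix, then NADPH regeneration system added for 1 h. Luciferin detection reagent, 20 min, luminescence read.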

[11] = target: Cytochrome P450 3A4 (Homo sapiens) (UniProt P08684); assay: Cytochrome P450 Family 3 Subfamily A Member 4 (CYP3A4) small molecule antagonists: luciferase reporter qHTS assay (AID 1671201)
Chain of Cytochrome P450 3A4 (Homo sapiens) (P08684 whole entry, looked up): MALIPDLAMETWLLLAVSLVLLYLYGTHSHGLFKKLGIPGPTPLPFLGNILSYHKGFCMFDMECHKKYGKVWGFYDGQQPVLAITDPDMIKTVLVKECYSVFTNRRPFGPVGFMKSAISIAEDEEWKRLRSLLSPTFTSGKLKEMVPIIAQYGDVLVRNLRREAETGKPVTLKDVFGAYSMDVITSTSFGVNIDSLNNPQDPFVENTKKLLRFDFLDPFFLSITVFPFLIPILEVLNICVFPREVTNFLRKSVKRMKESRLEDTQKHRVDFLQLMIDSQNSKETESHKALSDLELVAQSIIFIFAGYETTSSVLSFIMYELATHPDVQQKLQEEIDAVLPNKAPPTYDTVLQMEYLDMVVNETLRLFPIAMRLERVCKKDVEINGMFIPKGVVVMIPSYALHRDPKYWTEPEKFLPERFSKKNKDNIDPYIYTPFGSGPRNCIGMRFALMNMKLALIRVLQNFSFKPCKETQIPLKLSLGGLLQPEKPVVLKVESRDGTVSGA
How it was run: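 Room-temperature assay throughout: 10 min compound–enzyme/substrate preincubation, 1 h reaction after NADPH regeneration solution, 20 min detection. Luciferin formed from proluciferin substrate is quantified by luminescence.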

[12] = target: Nuclear receptor subfamily 1 group I member 2 (Rattus norvegicus) (UniProt Q9R1A7); assay: Rat pregnane X receptor (rPXR) activation by small molecules, qHTS assay (AID 1346983); conditions: rPXR luciferase reporter cells, One-Glo luminescence, 24 h; max activation: stronger effect = higher value; note: nearly all actives have a fitted effect of over 20% in size
Chain of Nuclear receptor subfamily 1 group I member 2 (Rattus norvegicus) (Q9R1A7 whole entry, looked up): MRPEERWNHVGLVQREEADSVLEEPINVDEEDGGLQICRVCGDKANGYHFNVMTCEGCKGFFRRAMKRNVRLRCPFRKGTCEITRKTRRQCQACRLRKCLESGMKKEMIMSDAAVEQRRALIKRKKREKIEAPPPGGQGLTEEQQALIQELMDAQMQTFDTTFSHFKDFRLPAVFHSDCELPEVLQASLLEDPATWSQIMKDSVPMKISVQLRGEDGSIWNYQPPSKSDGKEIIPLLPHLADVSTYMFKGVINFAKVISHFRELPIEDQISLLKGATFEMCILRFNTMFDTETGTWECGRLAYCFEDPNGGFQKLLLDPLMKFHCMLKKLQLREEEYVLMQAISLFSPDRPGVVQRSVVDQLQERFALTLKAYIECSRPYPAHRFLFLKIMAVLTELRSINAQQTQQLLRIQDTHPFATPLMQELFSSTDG
How it was run: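 Cell-based rPXR activation assay: rPXR cells, 2,000 per well, rested 5hr at 37 C, then exposed to compounds in DMSO for 24 hr at 37 C. Luciferase activity read by One-Glo luminescence after 30 min at room temperature.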

[13] = target: Nuclear receptor subfamily 1 group I member 2 (Homo sapiens) (UniProt O75469); assay: CYP3A4 induction through human pregnane X receptor (PXR) by small molecules, qHTS assay (AID 1346984); note: nearly all actives have a fitted effect of over 40% in size
How it was run: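 DPX-2 cells (HepG2 co-transfected with PXR and CYP3A4 promoter-luciferase) treated with compounds 24 h at 37C; luciferin-IPA CYP3A4 substrate 3uM final added for 3 h, then One-Glo; luminescence read. qHTS format.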

[14] = target: Nuclear receptor subfamily 1 group I member 2 (Homo sapiens) (UniProt O75469); assay: Human pregnane X receptor (PXR) activation by small molecules, qHTS assay (AID 1346985); note: nearly all actives have a fitted effect of over 40% in size
How it was run: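 DPX-2 cells (HepG2 co-transfected with a PXR response element and a CYP3A4-promoter luciferase construct) were seeded at 2,000 per well, rested 5 hr at 37C, then exposed to DMSO-dissolved compounds for 24 hr. Activation was read as luciferase luminescence.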

[15] = target: Voltage-gated inwardly rectifying potassium channel KCNH2 (Homo sapiens) (UniProt Q12809); assay: Human Ether-a-go-go-Related Gene (hERG) channel small molecule antagonists: fluorescence cell-based qHTS assay (AID 1671200)
Chain of Voltage-gated inwardly rectifying potassium channel KCNH2 (Homo sapiens) (Q12809 whole entry, looked up): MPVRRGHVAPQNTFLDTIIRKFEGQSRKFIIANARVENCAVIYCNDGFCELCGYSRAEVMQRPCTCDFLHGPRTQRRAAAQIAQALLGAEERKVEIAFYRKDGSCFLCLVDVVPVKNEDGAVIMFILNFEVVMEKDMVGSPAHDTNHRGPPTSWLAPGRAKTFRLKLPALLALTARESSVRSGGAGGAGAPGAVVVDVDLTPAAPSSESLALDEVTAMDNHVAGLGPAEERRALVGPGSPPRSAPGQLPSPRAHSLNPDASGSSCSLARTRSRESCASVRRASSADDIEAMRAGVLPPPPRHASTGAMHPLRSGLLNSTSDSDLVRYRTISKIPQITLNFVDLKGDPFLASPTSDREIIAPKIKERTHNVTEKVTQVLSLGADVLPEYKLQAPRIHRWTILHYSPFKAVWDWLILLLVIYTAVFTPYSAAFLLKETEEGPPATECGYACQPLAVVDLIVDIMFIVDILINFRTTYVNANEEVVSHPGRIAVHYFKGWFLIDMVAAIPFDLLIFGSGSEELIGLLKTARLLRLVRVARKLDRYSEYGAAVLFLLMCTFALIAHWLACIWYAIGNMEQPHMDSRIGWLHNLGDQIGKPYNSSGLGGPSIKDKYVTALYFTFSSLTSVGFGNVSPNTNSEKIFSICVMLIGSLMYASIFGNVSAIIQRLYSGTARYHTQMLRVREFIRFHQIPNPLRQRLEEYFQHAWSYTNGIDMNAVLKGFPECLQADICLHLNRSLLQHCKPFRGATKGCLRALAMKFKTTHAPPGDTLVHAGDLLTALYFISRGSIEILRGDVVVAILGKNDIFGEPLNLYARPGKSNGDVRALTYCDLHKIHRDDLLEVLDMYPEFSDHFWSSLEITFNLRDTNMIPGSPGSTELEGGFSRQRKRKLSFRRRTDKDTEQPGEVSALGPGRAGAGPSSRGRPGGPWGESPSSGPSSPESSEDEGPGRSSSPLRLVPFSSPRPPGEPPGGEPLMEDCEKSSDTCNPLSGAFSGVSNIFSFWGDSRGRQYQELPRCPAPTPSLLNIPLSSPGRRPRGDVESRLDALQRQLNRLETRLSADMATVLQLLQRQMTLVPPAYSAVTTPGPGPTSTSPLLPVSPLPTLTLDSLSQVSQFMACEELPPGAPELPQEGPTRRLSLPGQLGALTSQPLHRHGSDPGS
How it was run: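 Cell line hERG-U2OS; dye FluxOR II, 1 h RT dark; Tl+ stimulus; ex 480/em 540 nm, read each second for 2 min.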

CN/C(=C\[N+](=O)[O-])NCCSCc1ccc(CN(C)C)o1
Potency [1]: inactive
Potency [2]: inactive
Potency [3]: inactive
outcome [4]: inactive
Potency [5]: inactive
Potency [6]: inactive
Potency [7]: inactive
Potency [8]: inactive
Potency [9]: inactive
Potency [10]: inactive and 24.5 µM (active)
Potency [11]: inactive

COc1ccccc1O
Potency [2]: inactive
Potency [3]: inactive
outcome [4]: inactive
Potency [5]: inactive
Potency [6]: inactive
max activation [12]: -3.23% (inactive)
Potency [13]: inactive
Potency [14]: inactive
Potency [7]: inactive
Potency [8]: inactive
Potency [9]: inactive
Potency [10]: inactive and 52.6 µM (active)
Potency [15]: inactive
Potency [11]: inactive

COc1ccc(C(=O)c2ccccc2)c(O)c1
Potency [1]: inactive
Potency [2]: inactive
Potency [3]: inactive
outcome [4]: inactive
Potency [5]: inactive
Potency [6]: 60.1 µM (active) and 54.5 µM (active)
Potency [7]: 44.1 µM (active)
Potency [8]: 5.55 µM (active) and 10 µM (active) and 4.9 µM (active)
Potency [9]: 39.3 µM (active) and 35.6 µM (active) and 24.5 µM (active)
Potency [10]: 19.7 µM (active) and 22.4 µM (active) and 12.9 µM (active)
Potency [11]: inactive

CN(C)Cc1cc(CN(C)C)c(O)c(CN(C)C)c1
Potency [1]: inactive
Potency [2]: inactive
Potency [3]: inactive
outcome [4]: inactive
Potency [5]: inactive
Potency [6]: inactive
Potency [7]: 79.6 µM (active) and inactive
Potency [8]: inactive
Potency [9]: inactive
Potency [10]: inactive
Potency [11]: inactive

COc1cc(C=O)ccc1O
Potency [1]: inactive
Potency [2]: inactive
Potency [3]: inactive
outcome [4]: inactive
Potency [5]: inactive
Potency [6]: inactive
Potency [7]: inactive
Potency [8]: inactive
Potency [9]: inactive
Potency [10]: inactive
Potency [11]: inactive

CCCCC/C(C=O)=C\c1ccccc1
Potency [2]: inactive
Potency [3]: inactive
outcome [4]: inactive
Potency [5]: inactive
Potency [6]: inactive
max activation [12]: -0.992% (inactive)
Potency [13]: inactive
Potency [14]: inactive
Potency [7]: 63.4 µM (active) and inactive
Potency [8]: 35.6 µM (active) and 39.9 µM (active) and inactive
Potency [9]: 39.9 µM (active)
Potency [10]: 28.3 µM (active) and 35.6 µM (active) and 5.49 µM (active)
Potency [11]: inactive

Cc1c(N(C)CS(=O)(=O)O)c(=O)n(-c2ccccc2)n1C
Potency [2]: inactive
Potency [3]: inactive
outcome [4]: inactive
Potency [5]: inactive
Potency [6]: inactive
max activation [12]: -2.23% (inactive)
Potency [13]: inactive
Potency [14]: inactive
Potency [7]: inactive
Potency [15]: inactive
Potency [11]: inactive
